In PubChem BioAssay one finds composite z-score data, which are given here for 29 molecules.

The assay can be described thus: small-molecule microarray binders of probe aEGFR, primary screen, biochemical, biotinylated probe, 635/667 nm fluorescence (AID 1097).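 Also: probe is a biotinylated anti-EGFR antibody binding compounds printed on slides; score combines fluorescence near 667 nm and signal to noise of each spot.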 The conditions noted are these: higher = more signal.
The molecule `Cc1ccc(NN2C(C(O)c3c(F)cccc3Cl)C=CC3C(=O)N(C4CCCCC4)C(=O)C32)cc1` (centres undefined) had a composite z-score of 0.0708.

`CC(C)N1C(=O)C[C@@](C(=O)O)(c2ccc([N+](=O)[O-])cc2)[C@H]1c1ccc(CO)cc1`: the composite z-score is -0.158.

In turn, `CCCN1C(=O)[C@@]2(Cc3ccccc31)N=C(c1ccc(OCCCO)cc1)O[C@H]2c1ccccc1` returned a composite z-score of 0.0192.

The molecule `C=CCN1C(=O)[C@]2(CCS(=O)(=O)c3ccccc3)N=C(c3ccc(OCCCO)cc3)O[C@@H]2c2ccccc21` had a composite z-score of 0.0574.

`C=CC[C@@]1(C(=O)NCCCOC)N=C(c2ccc(OCCCO)cc2)O[C@@H]1c1ccccc1` returned a composite z-score of 0.0353.

Regarding `COC(=O)c1c(CC[C@@H](CO)NC(=O)N2CCC[C@H]2Cn2cc(C3(O)CCCCC3)nn2)oc(C(C)=O)c1C(=O)OC`, the composite z-score was -0.0097.

`COCC(=C=CC[C@H](O)c1ccc(OCCO)cc1)CCO` registered a composite z-score of 0.0882.

In turn, `C=CCNC(=O)[C@@H]1[C@H]2C(=O)O[C@H](c3ccccc3)[C@H](c3ccccc3)N2[C@H](c2ccccc2OCCO)[C@@]12C(=O)N(C(=O)OCCOC)c1ccc(C#CC3(O)CCCCCC3)cc12` returned a composite z-score of -0.0177.

Regarding `COc1ccc([Si](C)(C)[C@@H]2[C@@H](CCO)O[C@]3(C(=O)N(Cc4ccccc4)c4ccc(N5C(=O)c6cccc7cccc5c67)cc43)[C@H]2C)cc1`, the composite z-score was -0.177.

`C=CC[C@]1(C(=O)N2CCCCC2)N=C(c2ccc(OCCCO)cc2)O[C@H]1c1ccccc1CN=[N+]=[N-]` gave a composite z-score of -0.0512.

For the molecule `COC(=O)C1(CC(C)C)C=C2C(=C(c3ccccc3)C(=O)C2C)CN1` (centres undefined), the composite z-score came to 0.917.

In turn, `COc1ccc(CCNC(=O)[C@@H]2c3ccccc3C(=O)N(C3CCCCC3)[C@H]2c2ccc(CO)cc2)cc1` gave a composite z-score of -0.0972.

On to `CCCCCN1CC=CC23O[C@@H]4C=CCCOC(=O)C4[C@H]2C(=O)N(CCCCCCO)[C@@H]3C1=O` (some centres undefined), for which the composite z-score is -0.282.

As to `CCOC(=O)C[C@H]1[C@H](OC(=O)c2ccc(-c3ccccc3)cc2)[C@@H](NC(=O)CC(C)C)c2cc(OCCCO)ccc2N1C(=O)c1ccc2ccccc2n1`, the composite z-score was -0.0828.

`COC(=O)C(CC#Cc1ccc2c(c1)[C@]1(C(=O)N2)[C@H](c2ccc(O)cc2)N2[C@H](c3ccccc3)[C@H](c3ccccc3)OC(=O)[C@H]2[C@@H]1C(=O)NC[C@H](O)c1ccccc1)C(=O)OC` came in with a composite z-score of 0.128.

`COC(=O)[C@]1(CCS(=O)(=O)c2ccccc2)N=C(c2ccc(OCCCO)cc2)O[C@@H]1c1ccccc1N=[N+]=[N-]` returned a composite z-score of 0.6.

On to `O=C1C2C=CC(C(O)C3CC=CCC3)N(Nc3ccccc3)C2C(=O)N1c1ccccc1` (centres undefined), for which the composite z-score amounted to 0.153.

In turn, `CCOC(=O)C[C@H]1[C@H](OC(=O)c2cc3ccccc3oc2=O)[C@@H](NC(=O)c2ccccc2)c2cc(OCCCO)ccc2N1C(=O)c1ccccc1` showed a composite z-score of 0.223.

The molecule `COc1ccc([Si](C)(C)[C@H]2[C@H](CC(=O)N3Cc4ccccc4C[C@H]3CO)O[C@@]3(C(=O)N(Cc4ccc(N5CCOC5=O)cc4)c4ccccc43)[C@@H]2C)cc1` had a composite z-score of -0.022.

In the case of `CC1CC/C=C\[C@H]2OC34C=CCN(C(C)C)C(=O)[C@H]3N(CCO)C(=O)[C@@H]4C2C(=O)O1` (some centres undefined), the composite z-score is -0.281.

Turning to `COCCCNC(=O)[C@@H]1c2ccccc2C(=O)N(C(C)C)[C@H]1c1ccc(CO)cc1`, the composite z-score is -0.02.

As for `COc1cccc(C)c1NC(=O)O[C@H]1[C@H](OC(=O)Nc2ccccc2-c2ccccc2)[C@H](OC(=O)Nc2ccccc2-c2ccccc2)[C@@H](OC)O[C@@H]1CO`, the composite z-score was -0.0824.

In turn, `CC(C)c1ccc(NN2C(C(O)c3ccc(F)cc3)C=CC3C(=O)N(c4ccccc4)C(=O)C32)cc1` (centres undefined) showed a composite z-score of 0.0182.

In turn, `C#CCN(Cc1ccccc1Br)[C@H](/C=C/c1ccccc1)[C@@H](O)Cc1ccccc1` displayed a composite z-score of -0.397.

The molecule `[N-]=[N+]=Nc1ccccc1C[C@]1(C(=O)NCC(O)CO)COC(c2ccc(OCCCO)cc2)=N1` (some centres undefined) came in with a composite z-score of 0.58.

Consider `O=C1O[C@@H](c2ccccc2)[C@@H](c2ccccc2)N2[C@@H](c3ccc(OCCO)cc3)[C@]3(C(=O)Nc4ccc(C#CC5=CCCCC5)cc43)[C@@H](C(=O)NC[C@H](O)c3ccccc3)[C@H]12`, for which the composite z-score is -0.246.

`CCCC=C(CCC)[C@@H](NS(=O)(=O)c1ccc(C(F)(F)F)cc1)c1ccccc1` displayed a composite z-score of -0.0415.

With `CCCCCCCCCC(O)C1C=CC2C(=O)N(c3ccccc3)C(=O)C2N1Nc1cc(OC)c(OC)c(OC)c1` (centres undefined), the composite z-score is -0.0978.

As to `O=C(c1ccccc1)N1C(=O)[C@]2(Cc3ccccc31)N=C(c1ccc(OCCCO)cc1)O[C@@H]2c1ccccc1`, the composite z-score is -0.157.
